Measured values published in PubChem BioAssay (NCI).
The panel holds about 83,000 compounds, 20% with a hit somewhere; the sample as a whole holds those more often.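 Testing used 96-well plates and a 48-hour single-concentration exposure. Example: -40 means 40% of the starting cells died.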 A number with no mark means an inactive call. Active and inactive are the calls of the source. Rule for the calls: active = growth percent below 10; inactive = the rest.

Each compound was assayed on HCT-15 colon (assay: NCI-60 one-dose screen, 48 h (100 = growth as untreated, 0 = no growth, -100 = all killed)). Conditions: 10 µM unless noted.
With C#C[C@]1(O)CC[C@H]2[C@@H]3CC=C4c5sc(Nc6cc(C)cc(C)c6)nc5CC[C@]4(C)[C@H]3CC[C@@]21C the growth was -37.1% (active). CCCC[n+]1ccc(SCC(=O)n2ccc3ccccc32)c2ccccc21 gave a growth of 103%. For CC(C)(C)c1cc(NC(=O)Nc2ccc(-c3cn4c5c(sc4n3)CCc3cn(CCCN4CCCCC4)cc3-5)cc2)no1, the growth was -82.7% (active). With CCCCCCNC(=O)Oc1ccc(/C(=C(/C)c2ccc(OC)cc2)c2ccc(OCCN3CCCCCC3)cc2)cc1 the growth was -39.1% (active). Cn1cc(-c2cc3ncnc(Nc4ccc(CC(=O)Nc5nc(C(C)(C)C)cs5)cc4)c3s2)cn1 showed a growth of 26.6%. O=C(CCCCCC/C=C\c1csc(Br)n1)NO gave a growth of 90.9%. COc1ccc(C(=O)c2c(N)c(C#N)cn2-c2ccc(Cl)cc2Cl)cc1 gave a growth of 99.3%. Cc1ccc2c(n1)C(=O)C(Cl)=C(Nc1cccc(C(F)(F)F)c1)C2=O was tested, and the growth was -61.1% (active). With O=C1[C@H]2Cc3c([nH]c4ccccc34)[C@H](c3ccc(Cl)cc3)N2C(=O)CN1C1CCN(CC2CCCCC2)CC1 the growth was 28.6%. COc1ccc(/C=N/NC(=O)c2c(N)nn(C)c2Nc2ccccc2)cc1 gave a growth of 19.1%. Compound Fc1ccc2nc(-c3cnn4cccnc34)sc2c1 has a growth of 76.9%. With O=C(/C=C/c1cccc(F)c1)c1cccc(OCCCCOc2cccc(C(=O)/C=C/c3cccc(F)c3)c2)c1 the growth was 97.6%. In the case of O=C(COc1ccc(/C=C2\C(=O)Nc3ccc(Cl)cc32)cc1)Nc1ccc(Cl)cc1, the growth is reported as 42.1%. O=C(Nc1cccc(Cl)c1)Nc1nc2cc([N+](=O)[O-])ccc2o1 showed a growth of 29.4%. In the case of COc1ccc(NC(=O)CCCCCCNC(=O)C(O)(O)C(F)(F)F)cc1, the growth is reported as 67.7%. CC(=O)N(O)CCCCCNC(=O)CCC(=O)N(O)CCCCCNC(=O)CCC(=O)N(O)CCCCCN(CCCCCCCCCC[P+](c1ccccc1)(c1ccccc1)c1ccccc1)CCCCCCCCCC[P+](c1ccccc1)(c1ccccc1)c1ccccc1 was tested, and the growth was 51.1%. In the case of Cc1cc(Br)ccc1-n1cc(C#N)c(N)c1C(=O)c1ccc(Br)cc1, the growth is reported as 97.6%. With CN(C)S(=O)(=O)c1ccc(-c2nc(C(Cl)Cl)nc3cc(-c4ccccc4)nn23)cc1 the growth was 47.7%. CN1CCN(c2ccc(Nc3nc(NCCNC(=O)c4ccc(F)cc4)c4sccc4n3)cc2)CC1 gave a growth of 28.2%. For O=[N+]([O-])c1ccc(NC(=S)NNC(=S)Nc2ccc(Br)cc2)cc1, the growth was 42.1%. C/C(=N\NC(=O)/C=C/CC(=O)O)c1nnn(-c2ccc([N+](=O)[O-])cc2)c1C showed a growth of 105%. CN1CCN(c2ccc(Nc3nc(NCCCNS(=O)(=O)c4ccc(F)cc4)c4sccc4n3)cc2)CC1 showed a growth of 25.5%. For N#CC1=C2NCCCNc3oc(nc3C#N)Cc3ccccc3CC(=N1)O2, the growth was 74.8%. For COc1ccccc1/C=C1\Oc2ccc(O)c(O)c2C1=O, the growth was 77.5%. COc1ccc(NC2=C(Br)C(=O)C(C)=C(C)C2=O)cc1OC gave a growth of 97.9%. Compound O=C(Nc1ccc(N=Cc2c(O)[nH]c3ccccc23)cc1)Nc1ccc(S(=O)(=O)Nc2ncccn2)cc1 has a growth of 97.4%. In the case of NC(=O)c1c(NC(=O)c2ccc(C(F)(F)F)cc2)sc2c1CCC(=O)C2, the growth is reported as -21.2% (active). O=C(/C=C/c1cccc(Br)c1)c1cccc(OCCCCOc2cccc(C(=O)/C=C/c3cccc(Br)c3)c2)c1 showed a growth of 108%. For O=C(CCCCCCNC(=O)c1csc(Br)n1)NO, the growth was 60.5%. CC1CC(=O)C2=C(C1)Nc1ccc(Br)cc1CC2c1c[nH]c2ccc(Br)cc12 (stereo unspecified) was tested, and the growth was 27.1%. Compound C#CCN(C)CCCOc1ccc(NCc2ccc(C(=O)NO)cc2)cc1Cl has a growth of 20%. In the case of CC(=O)Nc1nc(C)c(-c2csc(Nc3ccccc3)n2)s1, the growth is reported as 16.4%. With Cc1csc(/N=C(N)/N=C(\N)c2cccc(C#N)c2)n1 the growth was 39.3%. Clc1cccc(/C=N/Nc2nc(N/N=C/c3cccc(Cl)c3)nc(N3CCCCC3)n2)c1 showed a growth of 79.8%. For O=C1[C@H]2Cc3c([nH]c4ccccc34)[C@H](c3ccc(Br)cc3)N2C(=O)CN1C1CCN(CC2CCCCC2)CC1, the growth was 38.8%. Cc1[nH]c(C(=O)Nc2ccc(C(=O)NCC3CCNCC3)cc2OC(C)C)c(Cl)c1Cl showed a growth of 93.7%.
